“And” between values parts separate entries of the source, which are not always exact repeats. Equal values may be shown once. Records with an inconclusive call do not appear. Entries that show only a call come without a potency. For part of these data: Measured potencies and affinities stand elsewhere. The source made the active and inactive calls. Unless noted, no rule for the calls is given here.
Key:
[1] = qHTS Assay for Identifying Gametocytocidal Compounds (AID 743244; active = well fitted curve in the direction sought with a large enough effect; an effect the other way counts as inactive or inconclusive;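 also: actives lower the fluorescent signal which means gametocytes are killed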); details: P. falciparum 3D7 stage III-V gametocytes, alamarBlue, 72 h; max response: stronger effect = lower value
Summary of the method: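 Late gametocytes (III–V), P. falciparum 3D7; 72 h drug, then 24 h alamarBlue; resazurin reduction read by fluorescence.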

[2] = qHTS assay for cell viability of HEK293 cells (AID 743288; active = well fitted curve in the direction sought with a large enough effect; an effect the other way counts as inactive or inconclusive; also: nearly all actives have a fitted effect of over 50% in size); details: ATP luminescence (CellTiter-Glo), 18 h, stronger effect = lower value
Summary of the method: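 ATP luminescence (CellTiter-Glo) reports metabolically competent cell number after parental HEK293 cells, 2,000/well, were treated with DMSO-dissolved compounds for 18 h at 37 C; reagent incubation 30 min, room temperature.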

[3] = qHTS assay for cell viability of the p53RE-bla HCT-116 cell line (AID 743292; active = well fitted curve in the direction sought with a large enough effect; an effect the other way counts as inactive or inconclusive; also: nearly all actives have a fitted effect of over 55% in size)
Summary of the method: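 CellSensor p53RE-bla HCT-116 cells, 4,000/well, preincubated 5 h at 37 C, then exposed to compounds in DMSO for 16 h at 37 C. Viability read as CellTiter-Glo luminescence (intracellular ATP) after 30 min at room temperature.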

[4] = Ebola virus entry assay, blue channel fluorescence
[5] = Ebola virus entry assay, ratio channel
[6] = Ebola virus entry assay, green channel fluorescence
[7] = target: T1, Hexokinase-4 (Homo sapiens) + Glucokinase regulatory protein (Homo sapiens) (UniProt P35557+Q14397); assay: qHTS assay for inhibitors of recombinant human GCK-GKRP interaction: Diaphorase-coupled assay (AID 743205; active = well fitted curve in the direction sought with a large enough effect; an effect the other way counts as inactive or inconclusive)
Summary of the method: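 Resorufin fluorescence (525/590 nm), read each minute over 30 min, reports GCK activity coupled via G6PDH and diaphorase. Reaction: 10 nM GST-GCK, 10 nM FLAG-GKRP, 5 mM glucose, 0.4 mM ATP, 0.15 mM NADP+, 0.1 mM resazurin.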

[8] = target: T1, Hexokinase-4 (Homo sapiens) + Glucokinase regulatory protein (Homo sapiens); assay: qHTS assay for inhibitors of recombinant human GCK-GKRP interaction: ADP-Glo assay (AID 743206; active = well fitted curve in the direction sought with a large enough effect; an effect the other way counts as inactive or inconclusive)
Summary of the method: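 Pin-transferred compounds meet a 15 nM GST-GCK/15 nM FLAG-GKRP/2 uM S6P mix (dispense concentrations). ATP is then added to 0.4 mM final with 5 mM glucose, and the reaction runs 60 min at room temperature. ADP is quantified luminescently.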

[9] = target: T1, Hexokinase-4 (Homo sapiens) + Glucokinase regulatory protein (Homo sapiens); assay: qHTS assay for inhibitors of recombinant human GCK-GKRP interaction: HTRF assay (AID 743207; active = well fitted curve in the direction sought with a large enough effect; an effect the other way counts as inactive or inconclusive)
Summary of the method: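 HTRF read-out (ex 320 nm; 615/665 nm emission) after 60 min RT equilibration of 5 nM GST-GCK, 5 nM FLAG-GKRP, 2 uM S6P, compound and anti-FLAG/anti-GST detection antibodies; signal normalized between DMSO wells with and without GCK.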

[10] = qHTS profiling of the MIPE4 collection as inhibitors of Plasmodium falciparum (3D7) proliferation (AID 743344); details: P. falciparum 3D7 in erythrocytes, SYBR Green DNA fluorescence, 72 h; at 28.5 µM (top of the series) unless noted
Summary of the method: (§1)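 Parasite DNA was quantified by SYBR Green I fluorescence (ex 485, em 535 nm) after overnight lysis in saponin/Triton buffer at room temperature. Cultures at 0.3% parasitemia and 2.5% hematocrit were first exposed to compound for 72 h at 37 C; signals were normalised to artemisinin (0.29 uM) and vehicle wells.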

[11] = qHTS profiling of the MIPE4 collection as inhibitors of Plasmodium falciparum (DD2) proliferation (AID 743345); details: P. falciparum Dd2 in erythrocytes, SYBR Green DNA, 72 h; at 28.5 µM (top of the series) unless noted
Summary of the method: as §1

[12] = qHTS profiling of the MIPE4 collection as inhibitors of Plasmodium falciparum (DD2) proliferation (Rep 2) (AID 743346); details: P. falciparum Dd2 in erythrocytes, SYBR Green DNA, 72 h; at 28.5 µM (top of the series) unless noted
Summary of the method: as §1

[13] = qHTS profiling of the MIPE4 collection as inhibitors of Plasmodium falciparum (HB3) proliferation (AID 743347); details: P. falciparum HB3 in erythrocytes, SYBR Green DNA, 72 h; at 28.5 µM (top of the series) unless noted
Summary of the method: as §1

T1 sequence (P35557 whole entry, looked up): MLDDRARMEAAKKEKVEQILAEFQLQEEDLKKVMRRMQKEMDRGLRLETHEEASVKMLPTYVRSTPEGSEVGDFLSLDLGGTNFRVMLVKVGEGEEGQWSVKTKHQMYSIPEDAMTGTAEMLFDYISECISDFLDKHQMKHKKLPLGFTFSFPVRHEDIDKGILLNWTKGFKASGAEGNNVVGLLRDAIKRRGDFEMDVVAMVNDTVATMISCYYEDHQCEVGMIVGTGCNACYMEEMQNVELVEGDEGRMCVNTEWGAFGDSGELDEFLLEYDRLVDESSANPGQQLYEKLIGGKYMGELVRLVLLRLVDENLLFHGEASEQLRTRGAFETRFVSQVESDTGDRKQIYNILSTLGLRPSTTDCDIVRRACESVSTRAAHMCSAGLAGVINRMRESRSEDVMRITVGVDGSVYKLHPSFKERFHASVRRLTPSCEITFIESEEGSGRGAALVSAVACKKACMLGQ
T1 sequence (Q14397 whole entry, looked up): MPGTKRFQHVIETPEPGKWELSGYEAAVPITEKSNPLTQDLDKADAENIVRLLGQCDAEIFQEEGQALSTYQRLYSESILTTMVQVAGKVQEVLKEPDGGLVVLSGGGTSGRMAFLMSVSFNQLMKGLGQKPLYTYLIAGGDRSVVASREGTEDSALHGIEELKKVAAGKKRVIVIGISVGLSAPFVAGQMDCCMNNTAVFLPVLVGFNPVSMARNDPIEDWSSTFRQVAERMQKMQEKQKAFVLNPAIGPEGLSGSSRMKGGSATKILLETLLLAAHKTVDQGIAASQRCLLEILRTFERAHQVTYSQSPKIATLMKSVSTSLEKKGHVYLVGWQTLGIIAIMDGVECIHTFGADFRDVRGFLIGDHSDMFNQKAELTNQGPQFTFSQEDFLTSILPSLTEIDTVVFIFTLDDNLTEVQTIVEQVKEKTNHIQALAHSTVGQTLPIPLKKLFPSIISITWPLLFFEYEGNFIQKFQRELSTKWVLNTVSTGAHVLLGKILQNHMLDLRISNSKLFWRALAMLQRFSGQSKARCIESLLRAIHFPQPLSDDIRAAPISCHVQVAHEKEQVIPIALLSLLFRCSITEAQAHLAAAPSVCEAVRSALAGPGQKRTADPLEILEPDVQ

Nc1nc(N)nc(NC2CC2)n1
max response [1]: -8.01% (inactive)
max response [2]: -3.61% (inactive)
Potency [3]: inactive
outcome [4]: inactive
outcome [5]: inactive
outcome [6]: inactive

CCN[C@@H](C)Cc1cccc(C(F)(F)F)c1
max response [1]: 13.9% (inactive)
outcome [4]: inactive
outcome [5]: inactive
outcome [6]: inactive

CCN[C@@H](C)Cc1ccccc1
max response [1]: -4.1% (inactive)
outcome [4]: inactive
outcome [5]: inactive
outcome [6]: inactive

CCN(CC)C(C)CN1c2ccccc2Sc2ccccc21 (stereo not drawn)
outcome [4]: inactive
outcome [6]: inactive

CN(C)CCc1c[nH]c2cccc(OP(=O)(O)O)c12
outcome [4]: inactive
outcome [6]: inactive

CO[C@@]1(NC(=O)CSC[C@@H](N)C(=O)O)C(=O)N2C(C(=O)O)=C(CSc3nnnn3C)CS[C@@H]21
outcome [4]: inactive
outcome [5]: inactive
outcome [6]: inactive

Cc1cc(=O)oc2cc(O[C@@H]3SC[C@@H](O)[C@H](O)[C@H]3O)ccc12
outcome [4]: inactive
outcome [6]: inactive

COP(=S)(OC)Oc1ccc(SC)c(C)c1
max response [2]: 2.92% (inactive) and -23.3% (inactive)
Potency [3]: inactive
outcome [4]: inactive
outcome [5]: inactive
outcome [6]: inactive

CC(=O)NC1CCSC1=O (stereo not drawn)
max response [1]: -2.2% (inactive) and 7.47% (inactive)
outcome [4]: inactive
outcome [5]: inactive
outcome [6]: inactive

O=C(/C=C/c1ccccc1)OCc1ccccc1
outcome [4]: inactive
outcome [5]: inactive
outcome [6]: inactive

CCCCCCn1c(=O)c2c(ncn2C)n(C)c1=O
outcome [4]: inactive
outcome [6]: inactive

NC/C=C/C(=O)O
outcome [4]: inactive
outcome [6]: inactive

Cc1cn([C@@H]2O[C@H](CO)[C@@H](O)[C@H]2F)c(=O)[nH]c1=O
outcome [4]: inactive
outcome [6]: inactive

CNCC(=O)c1ccc(O)c(O)c1
max response [1]: 39.9% (inactive)
outcome [4]: inactive
outcome [5]: inactive
outcome [6]: inactive

CC(C)(C)c1ccc(O)cc1
max response [2]: 3.38% (inactive)
outcome [4]: inactive
outcome [5]: inactive
outcome [6]: inactive

CC1(C)OC[C@@H]2O[C@@]3(C(=O)O)OC(C)(C)O[C@H]3[C@@H]2O1
outcome [4]: inactive
outcome [6]: inactive

CC(C)NC(C)C
max response [1]: 15.3% (inactive)
max response [2]: 4.29% (inactive)
Potency [3]: inactive
outcome [4]: inactive
outcome [5]: inactive
outcome [6]: inactive

CC(C)c1ccc2oc3nc(N)c(C(=O)O)cc3c(=O)c2c1
outcome [4]: inactive
outcome [6]: inactive

COc1ccccc1OCC1CNC(=O)O1 (stereo not drawn)
outcome [4]: inactive
outcome [6]: inactive

CCO[C@H](Cc1ccc(OCCc2ccc(OS(C)(=O)=O)cc2)cc1)C(=O)O
outcome [4]: inactive
outcome [6]: inactive

NC(=O)NC(=O)Cc1ccccc1
outcome [4]: inactive
outcome [6]: inactive

CCCC(=O)O[C@]1(C(=O)COC(=O)CC)CC[C@H]2[C@@H]3CCC4=CC(=O)CC[C@]4(C)[C@H]3[C@@H](O)C[C@@]21C
outcome [4]: inactive
outcome [6]: inactive

COc1cc(CC(C)N)cc(OC)c1OC (stereo not drawn)
max response [1]: 4.71% (inactive)
outcome [4]: inactive
outcome [5]: inactive
outcome [6]: inactive

CC(C)(CO)[C@@H](O)C(=O)NCCCO
outcome [4]: inactive
outcome [6]: inactive

O=C(O)c1ccccc1-c1ccc(C(F)(F)F)cc1
outcome [4]: inactive
outcome [6]: inactive

CCN1CCCC1CNC(=O)c1cc(S(=O)(=O)CC)c(N)cc1OC (stereo not drawn)
outcome [4]: inactive
outcome [6]: inactive

O=C(O)c1cc(=O)[nH]c(=O)[nH]1
outcome [4]: inactive
outcome [6]: inactive

CC(C)(C)NCC(O)c1ccccc1Cl (stereo not drawn)
outcome [7]: inactive
outcome [8]: inactive
outcome [9]: inactive

NCCc1ccc(O)cc1
outcome [7]: inactive
outcome [8]: inactive
outcome [9]: inactive

COc1cc(OC)c(OC)cc1C=O
parasite growth, % of DMSO control [10]: 98%
parasite growth remaining, % of DMSO control (lower = more inhibition) [11]: 89%
parasite growth, % of control (lower = inhibition) [12]: 110%
growth, % of control [13]: 102%

C[C@]12CCC(=O)C=C1CC[C@@H]1[C@H]3CC[C@](C)(O)[C@@]3(C)CC[C@@H]12
parasite growth, % of DMSO control [10]: 70.7% [at 57.5 µM]
parasite growth remaining, % of DMSO control (lower = more inhibition) [11]: 94.5% [at 57.5 µM]
parasite growth, % of control (lower = inhibition) [12]: 65.8% [at 57.5 µM]
growth, % of control [13]: 84.5% [at 57.5 µM]

— PubChem BioAssay (NCATS)
